This passage reports Percent Effect results from ChEMBL document CHEMBL3988442, “University of Dundee, Small-Polar-MMV Screening Library” (2021).

For some of these results: Measured potencies and affinities stand elsewhere.

Parameters in all cases: scale not given: direction of the effect not stated beside the values
For assay [1], the target named is Protein translocase subunit SecA (Escherichia coli (strain K12)) (UniProt P10408). In words: Assay to Identify E. coli SecA ATPase Inhibitors. Type of assay: functional. Conditions: 30 µM.
Chain of Protein translocase subunit SecA (Escherichia coli (strain K12)) (P10408 whole entry): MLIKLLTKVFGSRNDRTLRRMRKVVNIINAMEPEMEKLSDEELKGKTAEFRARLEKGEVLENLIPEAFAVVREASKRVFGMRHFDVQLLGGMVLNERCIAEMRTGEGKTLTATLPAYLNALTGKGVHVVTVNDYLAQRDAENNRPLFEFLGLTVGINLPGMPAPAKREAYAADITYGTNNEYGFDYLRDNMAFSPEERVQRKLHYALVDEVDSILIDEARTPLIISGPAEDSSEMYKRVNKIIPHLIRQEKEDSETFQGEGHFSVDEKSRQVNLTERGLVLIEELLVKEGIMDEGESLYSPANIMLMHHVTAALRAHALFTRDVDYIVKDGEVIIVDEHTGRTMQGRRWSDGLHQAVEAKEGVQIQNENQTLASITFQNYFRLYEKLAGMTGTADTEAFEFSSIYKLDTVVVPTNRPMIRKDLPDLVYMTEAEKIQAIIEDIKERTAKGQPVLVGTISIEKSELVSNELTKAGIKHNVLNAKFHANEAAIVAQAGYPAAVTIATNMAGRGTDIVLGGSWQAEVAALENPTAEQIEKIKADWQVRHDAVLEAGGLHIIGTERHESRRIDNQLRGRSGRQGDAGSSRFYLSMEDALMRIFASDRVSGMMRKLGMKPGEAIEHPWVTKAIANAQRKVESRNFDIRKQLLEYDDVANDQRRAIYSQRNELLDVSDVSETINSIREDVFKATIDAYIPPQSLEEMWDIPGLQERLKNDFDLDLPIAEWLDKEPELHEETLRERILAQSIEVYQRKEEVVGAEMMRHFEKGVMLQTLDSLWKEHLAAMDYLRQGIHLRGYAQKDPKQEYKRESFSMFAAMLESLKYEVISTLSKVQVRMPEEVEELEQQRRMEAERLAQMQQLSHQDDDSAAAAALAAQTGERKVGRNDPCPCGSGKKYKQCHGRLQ
The target of assay [2] is T1, Ubiquitin-activating enzyme e1, putative (Leishmania donovani (strain BPK282A1)) (UniProt E9BSI1).
T1 sequence (whole entry): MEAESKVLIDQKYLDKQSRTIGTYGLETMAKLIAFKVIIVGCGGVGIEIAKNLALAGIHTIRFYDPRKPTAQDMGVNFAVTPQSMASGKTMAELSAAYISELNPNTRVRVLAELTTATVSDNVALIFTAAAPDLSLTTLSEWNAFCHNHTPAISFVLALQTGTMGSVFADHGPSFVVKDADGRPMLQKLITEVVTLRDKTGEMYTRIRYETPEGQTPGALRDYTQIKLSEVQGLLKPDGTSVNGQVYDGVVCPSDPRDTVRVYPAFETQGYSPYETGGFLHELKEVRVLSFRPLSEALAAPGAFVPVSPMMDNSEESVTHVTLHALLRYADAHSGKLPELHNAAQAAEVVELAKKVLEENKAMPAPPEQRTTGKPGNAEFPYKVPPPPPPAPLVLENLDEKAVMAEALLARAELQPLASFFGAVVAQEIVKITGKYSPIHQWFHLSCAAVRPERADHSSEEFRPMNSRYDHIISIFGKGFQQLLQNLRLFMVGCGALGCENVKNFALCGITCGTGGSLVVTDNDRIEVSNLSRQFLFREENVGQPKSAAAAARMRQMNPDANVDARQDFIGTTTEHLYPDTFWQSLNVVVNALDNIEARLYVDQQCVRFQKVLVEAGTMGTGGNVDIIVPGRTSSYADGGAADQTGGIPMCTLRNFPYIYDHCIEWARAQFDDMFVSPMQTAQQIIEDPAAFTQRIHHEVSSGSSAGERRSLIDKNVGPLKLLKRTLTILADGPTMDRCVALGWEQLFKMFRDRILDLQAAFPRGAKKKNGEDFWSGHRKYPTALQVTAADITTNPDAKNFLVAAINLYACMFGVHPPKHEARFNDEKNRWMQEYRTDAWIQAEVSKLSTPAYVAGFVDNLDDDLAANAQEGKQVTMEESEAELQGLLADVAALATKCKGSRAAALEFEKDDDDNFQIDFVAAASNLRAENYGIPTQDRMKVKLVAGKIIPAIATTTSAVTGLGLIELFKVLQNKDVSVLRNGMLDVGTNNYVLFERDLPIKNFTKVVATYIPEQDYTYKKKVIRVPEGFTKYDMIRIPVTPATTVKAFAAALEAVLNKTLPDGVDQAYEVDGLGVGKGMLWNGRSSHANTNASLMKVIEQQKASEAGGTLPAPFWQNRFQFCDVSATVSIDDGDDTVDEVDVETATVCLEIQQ
The assay is described as follows: Leishmania donovani Ubiquitin Activating Enzyme (LdE1). Type of assay: functional. As to conditions: 30 µM.

The target of assay [3] is AMP-activated protein kinase, AMPK (Homo sapiens) (UniProt P54646+O43741+P54619+Q9UGJ0+Q9Y478+Q13131+Q9UGI9). In words: AMP-dependent Kinase enzyme assay. An in vitro enzyme assay that detects ADP turnover that is directly proportional to AMPK activity. This uses naive AMPK that is activated during the assay with MK-8722. In kind it is functional. Conditions: 30 µM.
Assay [4] concerns the target Sialic acid-binding Ig-like lectin 9 (Homo sapiens) (UniProt Q9Y336). The assay is described as follows: Hs-Siglec9 ALPHAscreen SOP 20170721. As to conditions: 10 µM. (Bead proximity is the source of the signal in Alpha formats.)
In another assay the test system is Trypanosoma cruzi. The assay is described as follows: Trypanosoma cruzi phosphomannomutase and mannose-1-phosphate guanylyltransferase assay. Type of assay: functional. Conditions: 10 µM.
Assay [5] has as its target T2, Arginase-2, mitochondrial (Homo sapiens) (UniProt P78540).
T2 sequence (whole entry): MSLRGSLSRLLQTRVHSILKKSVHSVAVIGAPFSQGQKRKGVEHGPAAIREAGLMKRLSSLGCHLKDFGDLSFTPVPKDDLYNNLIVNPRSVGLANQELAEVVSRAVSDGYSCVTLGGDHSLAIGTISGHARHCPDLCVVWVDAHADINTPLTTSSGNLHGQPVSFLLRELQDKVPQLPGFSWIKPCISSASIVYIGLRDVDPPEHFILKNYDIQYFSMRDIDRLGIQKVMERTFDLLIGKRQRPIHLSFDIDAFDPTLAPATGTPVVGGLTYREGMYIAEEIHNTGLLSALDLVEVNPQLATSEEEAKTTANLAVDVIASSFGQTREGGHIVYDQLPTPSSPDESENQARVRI
In words: in vitro enzyme assay to detect the production of urea directly proportional to the activity of Arginase II. Note: in the data most compounds retested in dose-response had high values. Type of assay: functional. Conditions: 33.3 µM.

The target of assay [6] is T3, Proteasome subunit beta (Trypanosoma cruzi) (UniProt O96673).
T3 sequence (whole entry): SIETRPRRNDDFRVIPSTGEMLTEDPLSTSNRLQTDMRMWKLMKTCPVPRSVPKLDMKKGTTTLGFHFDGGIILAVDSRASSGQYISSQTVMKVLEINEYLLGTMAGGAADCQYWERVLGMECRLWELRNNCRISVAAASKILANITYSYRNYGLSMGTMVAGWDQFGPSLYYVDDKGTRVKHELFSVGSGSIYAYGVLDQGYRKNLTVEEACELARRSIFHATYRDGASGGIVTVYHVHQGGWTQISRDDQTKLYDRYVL
The assay is described as follows: Trypanosoma cruzi proteasome chymotrypsin-like activity (TcProtChymo) assay. Note: in the data most compounds retested in dose-response had high values. In kind it is functional. Conditions: 9.37 µM.

A further assay is filed under the species Homo sapiens. The assay is described as follows: To identify inhibition of the IFN signalling (Jak-Stat) pathway via expression of an eGFP reporter gene under the control of an IFN-stimulated response element (ISRE) containing MxA promoter. In kind it is functional. Conditions: 30 µM. Background: A reporter such as luciferase makes a cellular process visible.

Assay [7] addresses T4, Tyrosyl-tRNA synthetase, putative (Trypanosoma cruzi (strain CL Brener)) (UniProt Q4DSP6).
T4 sequence (whole entry): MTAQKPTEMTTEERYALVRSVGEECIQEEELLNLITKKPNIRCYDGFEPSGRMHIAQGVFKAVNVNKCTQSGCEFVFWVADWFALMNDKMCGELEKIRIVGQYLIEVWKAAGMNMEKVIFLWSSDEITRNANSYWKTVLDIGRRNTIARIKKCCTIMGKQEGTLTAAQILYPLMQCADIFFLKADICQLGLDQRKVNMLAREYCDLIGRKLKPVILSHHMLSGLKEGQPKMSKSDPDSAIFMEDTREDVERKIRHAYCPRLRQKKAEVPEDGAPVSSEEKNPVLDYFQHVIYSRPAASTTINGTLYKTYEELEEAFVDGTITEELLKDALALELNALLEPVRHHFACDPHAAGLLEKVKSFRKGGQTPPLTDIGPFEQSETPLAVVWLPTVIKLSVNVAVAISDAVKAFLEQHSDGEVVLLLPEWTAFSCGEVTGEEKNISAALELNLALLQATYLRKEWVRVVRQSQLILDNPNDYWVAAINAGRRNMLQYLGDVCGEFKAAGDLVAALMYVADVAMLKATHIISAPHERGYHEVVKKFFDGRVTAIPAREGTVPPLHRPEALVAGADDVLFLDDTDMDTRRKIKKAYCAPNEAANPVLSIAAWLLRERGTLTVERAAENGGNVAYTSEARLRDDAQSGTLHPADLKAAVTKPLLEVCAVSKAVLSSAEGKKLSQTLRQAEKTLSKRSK
In words: Trypanosoma cruzi tyrosyl tRNA synthetase (TcYRS) _High Tyrosine SOP. Note: in the data most compounds retested in dose-response had high values. Conditions: 30 µM. In kind it is functional.

The target of assay [8] is T4, Tyrosyl-tRNA synthetase, putative (Trypanosoma cruzi (strain CL Brener)). In words: Trypanosoma cruzi tyrosyl tRNA synthetase (TcYRS) SOP. Conditions: 30 µM. Type of assay: functional.
Assay [9] concerns the target Chromo domain-containing protein 1 (Saccharomyces cerevisiae (strain ATCC 204508 / S288c) (Baker's yeast)) (UniProt P32657). In words: ScCHD-1 Enzyme Inhibition Assay. Note: in the data most compounds retested in dose-response had high values. Type of assay: functional. Conditions: 30 µM.

Chain of Chromo domain-containing protein 1 (Saccharomyces cerevisiae (strain ATCC 204508 / S288c) (Baker's yeast)) (P32657 whole entry, the tested form may be a part): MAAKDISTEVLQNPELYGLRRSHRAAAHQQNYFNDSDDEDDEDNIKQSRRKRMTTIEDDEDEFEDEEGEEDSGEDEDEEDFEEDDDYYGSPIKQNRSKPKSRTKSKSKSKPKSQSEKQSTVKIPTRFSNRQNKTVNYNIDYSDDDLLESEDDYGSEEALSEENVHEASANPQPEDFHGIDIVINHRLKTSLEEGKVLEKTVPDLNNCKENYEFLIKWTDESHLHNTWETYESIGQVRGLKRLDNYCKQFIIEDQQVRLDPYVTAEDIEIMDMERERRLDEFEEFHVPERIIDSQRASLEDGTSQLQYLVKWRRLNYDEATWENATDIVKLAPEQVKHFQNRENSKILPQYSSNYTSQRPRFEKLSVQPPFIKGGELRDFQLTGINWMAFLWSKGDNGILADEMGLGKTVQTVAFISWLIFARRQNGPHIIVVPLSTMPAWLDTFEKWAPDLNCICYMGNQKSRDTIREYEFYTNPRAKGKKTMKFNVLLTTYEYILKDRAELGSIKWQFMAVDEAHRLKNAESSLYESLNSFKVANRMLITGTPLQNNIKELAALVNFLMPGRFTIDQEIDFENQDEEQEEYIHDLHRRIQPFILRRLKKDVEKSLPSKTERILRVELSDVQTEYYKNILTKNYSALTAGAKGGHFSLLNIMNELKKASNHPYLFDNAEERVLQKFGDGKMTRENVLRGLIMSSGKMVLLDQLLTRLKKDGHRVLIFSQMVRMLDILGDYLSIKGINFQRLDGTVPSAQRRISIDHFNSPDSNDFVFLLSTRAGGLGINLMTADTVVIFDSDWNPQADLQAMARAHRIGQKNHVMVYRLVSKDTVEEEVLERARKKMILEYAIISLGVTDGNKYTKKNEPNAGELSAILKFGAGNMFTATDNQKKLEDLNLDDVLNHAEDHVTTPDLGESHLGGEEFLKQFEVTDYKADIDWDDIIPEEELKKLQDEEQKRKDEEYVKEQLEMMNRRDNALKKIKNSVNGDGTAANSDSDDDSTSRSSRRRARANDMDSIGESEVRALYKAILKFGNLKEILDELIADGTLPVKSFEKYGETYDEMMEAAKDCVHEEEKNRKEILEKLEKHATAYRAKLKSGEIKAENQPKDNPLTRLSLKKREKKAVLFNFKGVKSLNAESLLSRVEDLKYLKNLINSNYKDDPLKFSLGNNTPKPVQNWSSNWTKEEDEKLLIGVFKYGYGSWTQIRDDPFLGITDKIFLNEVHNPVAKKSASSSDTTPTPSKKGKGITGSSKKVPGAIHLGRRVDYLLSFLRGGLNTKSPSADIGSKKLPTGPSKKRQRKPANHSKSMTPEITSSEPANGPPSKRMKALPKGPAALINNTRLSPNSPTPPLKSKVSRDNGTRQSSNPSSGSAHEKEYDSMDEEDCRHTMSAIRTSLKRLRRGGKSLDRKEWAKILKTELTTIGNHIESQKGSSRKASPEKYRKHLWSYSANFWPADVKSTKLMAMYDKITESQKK
Chain of Sialic acid-binding Ig-like lectin 9 (Homo sapiens) (Q9Y336 whole entry): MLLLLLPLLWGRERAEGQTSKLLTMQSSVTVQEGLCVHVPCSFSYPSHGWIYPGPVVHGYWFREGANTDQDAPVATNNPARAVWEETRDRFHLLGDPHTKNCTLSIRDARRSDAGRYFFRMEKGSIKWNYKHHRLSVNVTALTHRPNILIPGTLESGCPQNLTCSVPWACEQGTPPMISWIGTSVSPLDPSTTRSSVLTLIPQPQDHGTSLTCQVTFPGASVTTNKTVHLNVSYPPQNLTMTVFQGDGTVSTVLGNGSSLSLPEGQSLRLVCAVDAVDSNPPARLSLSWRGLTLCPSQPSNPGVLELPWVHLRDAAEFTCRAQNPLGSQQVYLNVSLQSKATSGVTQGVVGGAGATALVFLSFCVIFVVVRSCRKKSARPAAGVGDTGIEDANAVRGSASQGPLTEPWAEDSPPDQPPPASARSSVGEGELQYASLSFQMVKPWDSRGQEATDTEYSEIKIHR

Consider `CCc1nc2n(n1)CC(Nc1cc(C)nc3ncnn13)CC2` (stereo unspecified), for which the Percent Effect in [1] is -3.29%; in [2], 8.22%; in assay [3], -10.8%; in assay [4], 12.4%; in the assay with Trypanosoma cruzi it was 5.68%; in assay [5], 8.64%. Also, the Percent Effect in assay [6] is 14.4%; in the assay filed under Homo sapiens, 18.4%; in assay [7], 3.23%; in assay [8], 12.5%; in assay [9] it was -7.89%.

For `CCn1ncc2c1CCCC2NCC1=Cc2ccccc2OC1` (stereo unspecified), the Percent Effect in [1] is -4.51%; in assay [2], 3.8%; in assay [3], 4.34%; in assay [4], 0.918%; with Trypanosoma cruzi, 1.95%; in assay [5] it was -7.1%. Further, the Percent Effect in assay [6] was 10.1%; in the assay listed under Homo sapiens, 13.4%; in assay [7], 4.17%; in [8], 7.59%; in assay [9], -2%.

On to `Cc1noc(C)c1CN1CCN(Cc2ccncc2)c2ncccc2C1`, for which the Percent Effect is -3.04% in assay [1]; 8% in assay [2]; 4.68% in assay [3]; 2.81% in [4]; -6.5% with Trypanosoma cruzi; -1.17% in assay [5]. The Percent Effect in [6] was 2.56%; in the assay filed under Homo sapiens, 16.7%; in [7], 7.45%; in [8] it was 8.97%; in assay [9] it was -0.129%.

For `CC(=O)NCCc1ccc(C(=O)N2CCCC2c2cnn(C)c2)cc1` (stereo unspecified), the Percent Effect is -1.4% in [1]; 21.1% in assay [2]; -6.64% in [3]; -8.62% in assay [4]; 2.89% in the assay with Trypanosoma cruzi; -3.6% in [5]. For the same molecule, the Percent Effect in assay [6] was 11.9%; in the assay filed under Homo sapiens, 1.72%; in assay [7], 4.43%; in assay [8], 16.1%; in assay [9], -8.59%.

As to `CC(=O)N1CCNCC1c1cccc(C(=O)N(C)C)c1` (stereo unspecified), the Percent Effect was -0.644% in [1]; -6.76% in assay [2]; 10.3% in assay [3]; -0.354% in assay [4]; -4.94% in the assay with Trypanosoma cruzi; 4.41% in assay [5]. The Percent Effect in [6] was -3.43%; in the assay listed under Homo sapiens, 4.59%; in assay [7] it was 1.07%; in assay [8], 1.3%; in assay [9] it was 0.199%.

Take `COC(=O)c1sccc1S(=O)(=O)N1CCC(Oc2cccnn2)CC1`: the Percent Effect was -0.0971% in assay [1]; -5.48% in assay [2]; 16.5% in assay [3]; -5.94% in [4]; -3.33% in the assay on Trypanosoma cruzi; 1.36% in assay [5]. In addition, the Percent Effect in assay [6] is 9.58%; in the assay filed under Homo sapiens, 9.58%; in [7] it was -6.45%; in assay [8] it was 0%; in assay [9], -3.65%.

Regarding `COCCNC(=O)[C@H]1CN(c2nnc(C)s2)C[C@H]2OCC[C@@H]12`, the Percent Effect is -2.67% in assay [1]; 0% in [2]; 13.1% in assay [3]; 0.154% in [4]; -0.394% with Trypanosoma cruzi; -0.233% in [5]. Also, the Percent Effect in assay [6] was 3.79%; in the assay filed under Homo sapiens, 6.49%; in [7], 1.06%; in assay [8], 1.28%; in [9], 2.36%.

For `O=C(c1cccc(NCCO)c1)N1CCOCC1`, the Percent Effect was 0.755% in assay [1]; 13% in [2]; -9.18% in assay [3]; 2.34% in assay [4]; -2.46% with Trypanosoma cruzi; -5.52% in assay [5]. Besides, the Percent Effect is 19.3% in [6]; 28.8% in the assay filed under Homo sapiens; 2.15% in [7]; 11.1% in assay [8]; -2.11% in [9].

As to `COc1ccccc1C(=O)N1CC(Cc2nccc3ccn(C)c23)C1`, the Percent Effect is -7.05% in assay [1]; 17.6% in assay [2]; 2.79% in [3]; 6.36% in [4]; 4.15% with Trypanosoma cruzi; -2.09% in assay [5]. The Percent Effect in [6] is 6.4%; in the assay filed under Homo sapiens, 13.2%; in assay [7], 6.45%; in [8], 14.3%; in [9], -16.6%.

As for `Cc1cc(CN2CCN(CCOc3cccc(C#N)c3)CC2)no1`, the Percent Effect in [1] is -2.32%; in [2], 15.8%; in [3] it was -0.384%; in [4] it was -11.5%; in the assay on Trypanosoma cruzi, -1.4%; in assay [5], 1.44%. The Percent Effect in assay [6] was 10.6%; in the assay filed under Homo sapiens, 3.18%; in assay [7] it was 5.42%; in assay [8], 23.5%; in assay [9], -5.93%.

On to `COC(=O)C1CCN(C(=O)CN2CCN(c3cccc(C)c3)CC2)CC1`, for which the Percent Effect in assay [1] was -1.93%; in [2], 2.74%; in [3], 1.05%; in assay [4], 3.16%; in the assay with Trypanosoma cruzi it was -7.54%; in assay [5], -1.6%. Further, the Percent Effect is 8.65% in assay [6]; 0.408% in the assay filed under Homo sapiens; 5.21% in assay [7]; 16.1% in assay [8]; -1.41% in [9].
